Laboratory results: PubChem BioAssay (NCI)
This is part of a sample that, as a whole, favours compounds with a hit. Of some 83,000 tested, about 20% had one in any assay.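 Growth was measured after 48 h exposure to one concentration of compound in 96-well plates. Values under 10 count as active.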 Unmarked numbers belong to inactive results. Calls of active or inactive are those of the source.

Legend:
Experiment in all cases: NCI-60 one-dose screen, 48 h (100 = growth as untreated, 0 = no growth, -100 = all killed)
Conditions in all cases: 10 µM unless noted
BT-549 breast = system: BT-549 breast
MDA-MB-435 melanoma = system: MDA-MB-435 melanoma
SW-620 colon = system: SW-620 colon
MCF7 breast = system: MCF7 breast
HCT-116 colon = system: HCT-116 colon
HCC-2998 colon = system: HCC-2998 colon
KM12 colon = system: KM12 colon

SMILES | growth (BT-549 breast) | growth (MDA-MB-435 melanoma) | growth (SW-620 colon) | growth (MCF7 breast) | growth (HCT-116 colon) | growth (HCC-2998 colon) | growth (KM12 colon)
Cc1nnc(Nc2ccc(NC(=O)Nc3ccc(Cl)cc3)cc2)c2ccccc12 | 11.4% | -40% (active) | 20.3% | 24.9% | 7.67% (active) | 40.5% | 14.1%
Cc1nn(-c2ccc(Br)cc2)c2nc3c(nc12)C(=O)C(=O)c1ccccc1-3 | 94.7% | 110% | 93.5% | 67.3% | 86.3% | 93% | 103%
Cc1nn(-c2ccccc2)c2c1oc(=O)c1cc(Cl)ccc12 | 91% | 106% | 106% | 92.7% | 95.2% | 102% | 93.8%
O=C(/C=C/c1cc2ccccc2[nH]c1=O)c1ccc(Cl)cc1 | 29.4% | 8.38% (active) | -19.9% (active) | 15.2% | 2.8% (active) | 10.2% | -1.06% (active)
N#Cc1c(N)[nH]c(S)c1C#N | 99.4% | 98.4% | 107% | 92.1% | 97.9% | 95.6% | 116%
COc1ccc(C2=NN(C(=O)c3cc(OC)c(OC)c(OC)c3)C(c3ccc(C#N)cc3)C2)cc1OC (configuration not stated) | 28.6% | -40.4% (active) | 16.1% | 27% | 13.6% | 35.2% | 15.1%
O=C1C(=O)c2ccc(Br)cc2-c2cc(Br)ccc21 | 63% | 20.5% | -1.44% (active) | 0.468% (active) | -71.9% (active) | 87% | 73.1%
O=C(/C=C/c1cccnc1)NCCCCC1CCCN(C(=O)c2ccccc2)C1 (configuration not stated) | 73.7% | 7.35% (active) | 25.5% | 54.4% | 7.85% (active) | 46.6% | 43.9%
COc1ccc(Nc2nccc(N3CCN(c4c5ccc(Cl)cc5nc5ccc(OC)cc45)CC3)n2)cc1 | 90.5% | 55.8% | 60.1% | 37.6% | 24% | 93.9% | 73.9%
Cc1cc(Cl)ccc1Nc1nc(C(F)(F)F)ccc1C(=O)NCC(=O)N/N=C/c1c(Cl)cccc1Cl | 85.5% | 79.6% | 80.3% | 56.2% | 57.7% | 92.9% | 50.4%
Clc1ccc(-c2nc(-c3cccs3)no2)c(Cl)c1 | 83% | 111% | 88.1% | 29.2% | 94.6% | 68% | 99.3%
